Results: PubChem BioAssay (NCI)
This is part of a sample that, as a whole, favours compounds with a hit. Of some 79,000 tested, about 15% had one in any assay. No stated cut-off is given here; in the data, active means growth inhibition above about 70%; inactive means the rest.

Assays:
[1] = NCI Yeast Anticancer Drug Screen. Data for the rad50 strain (AID 155);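 further: 0% = growth of vehicle-only cultures of the same strain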; details: S. cerevisiae rad50 strain growth inhibition; at 50.0 µM; active compounds read high
Outline: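 A DNA repair-deficient yeast mutant serves as the test organism; compound-induced growth inhibition is calculated against vehicle-treated cells.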

[2] = NCI Yeast Anticancer Drug Screen. Data for the mec2-1 strain (AID 157); details: S. cerevisiae mec2-1 strain, at 50.0 µM, active compounds read high
Outline: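 Compounds were applied to mec2-1 yeast cells. Their growth was then compared with that of vehicle-treated cultures to give growth inhibition.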

[3] = NCI Yeast Anticancer Drug Screen. Data for the sgs1 mgt1 strain (AID 161);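 further: 0% = growth of cultures given vehicle only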; details: S. cerevisiae sgs1 mgt1 strain, at 50.0 µM, active compounds read high
Outline: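 Yeast cells carrying a defined DNA-repair defect were exposed to test compounds. Growth inhibition was measured relative to vehicle-treated controls.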

[4] = NCI Yeast Anticancer Drug Screen. Data for the cln2 rad14 strain (AID 165);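 further: 0% = growth equal to vehicle treated cultures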; details: S. cerevisiae cln2 rad14 strain, at 50.0 µM, active compounds read high
Outline: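 Strain: cln2 rad14 yeast, altered in cell cycle control and DNA damage repair. Read-out: growth inhibition vs vehicle.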

[5] = NCI Yeast Anticancer Drug Screen. Data for the bub3 strain (AID 167); details: S. cerevisiae bub3 mutant strain, at 50.0 µM, active compounds read high
Outline: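 Inhibition values come from growth of compound-treated mutant yeast normalised to vehicle-treated controls.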

[6] = NCI Yeast Anticancer Drug Screen. Data for the mlh1 rad18 strain (AID 175); details: S. cerevisiae mlh1 rad18 strain growth inhibition; at 50.0 µM; active compounds read high
Outline: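 A repair-deficient yeast strain is exposed to test compound, and growth is scored relative to vehicle-treated controls.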

Measured: growth inhibition

Cc1nn2c(c1C#N)NNc1c-2sc(=N)nnc1=O
inactive: [1] -1.6% | [2] 0.5% | [3] 13.5% | [4] -4.4% | [5] -9.4% | [6] 15.6%

CCOC(=O)[C@H](C)OC(=O)[C@@](C)(NC(=O)c1ccccc1C(=O)OC)[C@@H]1NC=C(C(=O)OC)CS1
inactive: [1] -2.15% | [2] 26.9% | [3] 11.2% | [4] 14.4% | [5] 29% | [6] 5.8%

CCCCCCCCCC(=O)Oc1cccc2onc(C)c12
inactive: [1] -21.2% | [2] -43.5% | [3] -20.2% | [4] -7.8% | [5] -13.5% | [6] -10.8%

CC1CC(C)NC(C)C1 (stereo unspecified)
inactive: [1] -17.1% | [2] -25.6% | [3] -50% | [4] 3.15% | [5] -10.9% | [6] -7.6%

O=C(O)C1C2C=CC(O2)C1C(=O)Nc1ccccc1 (stereo unspecified)
inactive: [1] 13.7% | [2] 3.5% | [3] 7.5% | [4] -1.9% | [5] -19.4% | [6] 8.3%

O=C(CCCC(=O)NNC(=O)Nc1cccc(Cl)c1)NNC(=O)Nc1cccc(Cl)c1
inactive: [1] -13.2% | [2] -2.2% | [3] -10.9% | [4] -12.9% | [5] -1.7% | [6] -10.6%

O=C(COc1cccc(Cl)c1)Nc1cccc(S(=O)(=O)O)c1 (tested in a mixture with another compound)
inactive: [1] 5.15% | [2] -7.65% | [3] -12.8% | [4] -16.6% | [5] 2% | [6] 11.2%

Nc1[nH]c(=O)nc2nc(I)[nH]c12
inactive: [1] 5.05% | [2] 2.75% | [3] 22.7% | [4] -17.2% | [5] 22.9% | [6] 3.35%

CCC(=O)Oc1cccc(C)c1
inactive: [1] 13.8% | [2] -8.4% | [3] 2.05% | [4] -10.6% | [5] 4.2% | [6] -15.4%

CC(c1ccccc1)/[N+]([O-])=C/c1ccccc1 (stereo unspecified)
inactive: [1] -31.7% | [2] -33.4% | [3] -46% | [4] -6.7% | [5] -57.2% | [6] -21.6%

CCCCCCCCCCCCOc1cccc(OCCCCCCCCCCCC)c1
inactive: [1] 29.4% | [2] -4.75% | [3] 21.8% | [4] -41.1% | [5] -1.9% | [6] -19.1%

CCCC(CCO)(CCO)c1ccccc1
inactive: [1] 16.6% | [2] -30.4% | [3] -9.65% | [4] 10.9% | [5] 8.1% | [6] -5.7%

CCCNC(=S)/N=C/c1c(O)c2ccccc2[nH]c1=O
inactive: [1] -40% | [2] -44.6% | [3] -11.7% | [4] 12.3% | [5] 6.8% | [6] -13.6%

c1ccc(C2=Nc3ccccc3N=C3CCCC32)cc1 (stereo unspecified)
inactive: [1] 45.2% | [2] 22.6% | [3] 3.3% | [4] 10.6% | [5] 21.4% | [6] 58.7%

C=C(CN(C)C)C(=O)c1ccc(C(=O)C(=C)CN(C)C)cc1
inactive: [1] -1.4% | [2] 6.85% | [3] 2.2% | [4] -2.15% | [5] 0.65% | [6] 6.4%

CC(C)CC(C)(O)C#CC(C)(O)CC(C)C (stereo unspecified)
inactive: [1] -1.8% | [2] -25.4% | [3] -12.7% | [4] -31.4% | [5] 4.55% | [6] -22.2%

NC(=S)Nc1ccccc1Cl
inactive: [1] -14.3% | [2] -6.2% | [3] 15.6% | [4] -18.1% | [5] -10.8% | [6] 10.6%

CCOC1=C2C(C)(CCC3[C@@]4(C)C=CC(=O)C(C)(C)C4CC(O)[C@@]23C)C(c2ccoc2)C1=O (stereo partly specified)
inactive: [1] 54% | [2] 31% | [3] 45.5% | [4] 45.3% | [5] 20.1% | [6] 30.8%

CCCNC(=O)N1C(=O)c2ccccc2S1(=O)=O
inactive: [1] -26.8% | [2] -7.2% | [3] 7.85% | [4] -26.1% | [5] -14.1% | [6] -22.6%

CCOC(=O)CC1(O)C(=O)N(Cc2ccccc2)c2ccccc21 (stereo unspecified)
inactive: [1] 15.6% | [2] -0.15% | [3] 7.55% | [4] 0.4% | [5] 19.8% | [6] -15.1%

O=c1cc(CC2(O)CCCCC2)c2ccccc2[nH]1
inactive: [1] -3.95% | [2] 0.3% | [3] -2.5% | [4] -58% | [5] -48.8% | [6] 9.8%

N#CC(C(=O)O)C(c1cccc2ccccc12)c1cccc2ccc3ccccc3c12 (stereo unspecified)
inactive: [1] 51% | [2] -2.3% | [3] 27.1% | [4] -4.35% | [5] 7.05% | [6] 13.8%

Oc1nc2nc[nH]n2c1N=Nc1ccccc1
inactive: [1] -22.7% | [2] -12.9% | [3] -7.5% | [4] -12.5% | [5] 10.3% | [6] 6.9%

Cc1c[n+]2c(C)cccc2n1C
inactive: [1] 10.9% | [2] 27.9% | [3] 27.1% | [4] -26.2% | [5] -8.05% | [6] 3.65%

O=C(O)/C=C/C(=O)Nc1ccc(Cl)cc1C(=O)c1ccccc1
inactive: [1] 24.6% | [2] 9.1% | [3] 33% | [4] 0.4% | [5] 14.6% | [6] 20.8%

CN1CSCC1C(=O)O (stereo unspecified)
inactive: [1] 13% | [2] -3.25% | [3] -8.45% | [4] -39.4% | [5] -9.1% | [6] 11.8%

Cc1ccc(S(=O)CC(CF)OCn2cc(C)c(=O)[nH]c2=O)cc1 (stereo unspecified)
inactive: [1] 1.6% | [2] 6.65% | [3] -42.6% | [4] 10.2% | [5] -16.1% | [6] -53%

COc1ccc(C(C)c2cc3c(cc2OCC(=O)O)OCO3)cc1OC (stereo unspecified)
inactive: [1] -7.65% | [2] -10.2% | [3] -6.85% | [4] -4.8% | [5] -0.2% | [6] -3.2%

CSCC(=O)c1ccccc1
inactive: [1] 17.4% | [2] 6.55% | [3] 9.25% | [4] -6.3% | [5] 2.15% | [6] 5.3%

CC1(C#N)C(C#N)(C#N)C1(C#N)C#N
inactive: [1] -0.05% | [2] -3.35% | [3] -10.8% | [4] -13.2% | [5] -30.1% | [6] -21.1%

CC1(C)OC(=O)CC2(C)OC12 (stereo unspecified)
inactive: [1] -8% | [2] -52.3% | [3] -11.2% | [4] -16.4% | [5] -5.9% | [6] -19.2%

CC1Cn2c(nccc2=O)S1 (stereo unspecified)
inactive: [1] -15.1% | [2] -14.2% | [3] -33.4% | [4] 1.9% | [5] 3.5% | [6] -29.1%

COc1cc2c(cc1OC)C(=O)/C(=C/c1ccc(N(C)C)cc1)CC2
inactive: [1] -39.5% | [2] -58% | [3] -28.9% | [4] -63.7% | [5] -7.2% | [6] -39.8%

CCN(CC)CCN(CCN(CC)CC)c1c(OC)cccc1OC
inactive: [1] 5.8% | [2] -13.2% | [3] 9.25% | [4] -14.4% | [5] 9.15% | [6] 15.8%

COC1CC(C)OC(OC2C(C)/C=C/C(=O)OC(C)C(COC3OC(C)C(O)C(OC)C3OC)C3OC3/C=C/C(=O)C(C)(O)CC2C)C1O (stereo unspecified)
inactive: [1] 1.55% | [2] -5.25% | [3] 3.55% | [4] 1.5% | [5] 5.25% | [6] 5%

CCOc1cc(/C=N\NC(=S)N/N=C/c2ccc(O)c(OCC)c2)ccc1O
inactive: [1] -15.2% | [2] -0.75% | [3] -4.35% | [4] 1.55% | [5] -6.65% | [6] 29.9%

COC(=O)Cc1ccccn1
inactive: [1] 0.4% | [2] -18.9% | [3] 1.4% | [4] 14.5% | [5] -21.5% | [6] 22.4%

C=CCOC(=O)C1CC(C)=CC(C)C1C (stereo unspecified)
inactive: [1] 23.5% | [2] 3.6% | [3] -13.7% | [4] -46.4% | [5] -12.1% | [6] 5.2%

CON
inactive: [1] -16.2% | [2] -5.35% | [3] 2.4% | [4] -13.1% | [5] 0.3% | [6] -12.2%

CC(=O)OC(C)(C)[C@@H]1CC[C@H](C)C2=C(C1)[C@@H](C)CC2
inactive: [1] -13.8% | [2] -30.9% | [3] -23.9% | [4] 2.05% | [5] -16.1% | [6] -16.1%

O=C(OCC1OC(OC(=O)N(c2ccccc2)c2ccccc2)C(OS(=O)(=O)c2ccc([N+](=O)[O-])cc2)C1OC(=O)c1ccccc1)c1ccccc1 (stereo unspecified)
inactive: [1] 34.1% | [2] -5.05% | [3] -5.05% | [4] -10% | [5] 0.1% | [6] 24%
